Screening results as filed in PubChem.
This is a sample that favours compounds with a hit; in the whole collection about 3.4% have one here.
MITF primary = MITF inhibitors, primary screen, biochemical, AlphaScreen, human. Microphthalmia-associated transcription factor (Homo sapiens), O75030. AlphaScreen MITF homodimerization, bead proximity signal. inhibition, % at 2.6 µM. actives 0.91% (n = 650,000). AID 1259374, 2018; in the data active = inhibition above about 50%;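 note: 0% = vehicle wells with protein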
FBW7 activator = FBW7 E3 ligase activators, primary screen, biochemical, AlphaScreen, human. F-box/WD repeat-containing protein 7 (Homo sapiens), Q969H0. AlphaScreen FBW7–phospho-cyclin E peptide binding, activator screen. actives 0.13% (n = 650,000). normalized activity (activation), % at 26.1 µM; in the data active = normalized activity above about 1.9%;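 note: purified mutant Fbw7 with reduced substrate affinity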
GPR151 ag = activators of human GPR151, primary screen, cell-based, PathHunter beta-arrestin, luminescence; PathHunter beta-arrestin GPR151 cells; activation, % at 11.2 µM; actives 1% (n = 650,000); AID 1508602, 2020; in the data active = activation above about 4.9%;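 note: 0% = median of compound wells and 100% = cells with positive control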
Target sequence (Q8TDV0 whole entry, looked up): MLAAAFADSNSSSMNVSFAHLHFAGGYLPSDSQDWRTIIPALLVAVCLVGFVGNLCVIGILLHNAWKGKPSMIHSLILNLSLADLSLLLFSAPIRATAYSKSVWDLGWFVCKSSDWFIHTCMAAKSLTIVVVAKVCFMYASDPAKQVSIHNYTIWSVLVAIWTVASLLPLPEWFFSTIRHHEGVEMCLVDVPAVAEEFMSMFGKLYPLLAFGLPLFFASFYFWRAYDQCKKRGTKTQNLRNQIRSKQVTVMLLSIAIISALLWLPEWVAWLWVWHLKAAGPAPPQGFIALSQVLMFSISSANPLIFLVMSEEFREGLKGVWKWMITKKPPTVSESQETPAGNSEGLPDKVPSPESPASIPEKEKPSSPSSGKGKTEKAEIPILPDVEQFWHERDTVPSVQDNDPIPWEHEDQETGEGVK
TEAD-YAP block = TEAD-YAP interaction inhibition, primary screen, TEAD-YAP interaction inhibitor project, luminescence, HEK-TIYL cells | actives 1.4% (n = 640,000) | TEAD-Gal4/YAP UAS-luciferase luminescence | inhibition, % at 9.12 µM; in the data active = inhibition above about 32%;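 note: 0% = median of test compound wells and 100% = reference inhibitor wells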
Starred values were filed as active, the others as inactive.

For O=C(c1cccc(F)c1)N1CCN(Cc2cccc(Oc3ccccc3)c2)CC1 the results were MITF primary 38, FBW7 activator 0, GPR151 ag 2 and TEAD-YAP block -16.
Screening Nc1ccc(Nc2nc(-c3ccc(O)c(O)c3)cs2)cc1 returned MITF primary 98*, FBW7 activator 0, GPR151 ag 1 and TEAD-YAP block -5.
COc1ccc(C(=O)Nn2c(SCC(=O)NCCc3ccccc3)nc3ccccc3c2=O)cc1 was read as MITF primary -2, FBW7 activator 0, GPR151 ag 2 and TEAD-YAP block 71*.
Screening O=[N+]([O-])c1ccc(Oc2ccccc2O)c2c1no[n+]2[O-] returned MITF primary 66*, FBW7 activator -2, GPR151 ag -3 and TEAD-YAP block -13.
Fc1ccc(-n2ncc3c(Oc4ccc(Cl)cc4)ncnc32)cc1 was read as MITF primary 8, FBW7 activator 0, GPR151 ag 0 and TEAD-YAP block 42*.
`N#Cc1cc(-c2ccnc(Nc3ccc(-n4cnc(N5CCOCC5)n4)cc3)n2)cc(N2CCCC(O)C2)c1` (configuration not stated) gave MITF primary 1, FBW7 activator 0, GPR151 ag -1 and TEAD-YAP block 17.
O=C(Nc1ccc(N2CCCCC2)cc1)c1ncn[nH]1 was read as MITF primary 50, FBW7 activator -1, GPR151 ag -7 and TEAD-YAP block 82*.
CCOC(=O)CSc1nnnn1-c1ccccc1OCC was read as MITF primary 8, FBW7 activator 0, GPR151 ag 1 and TEAD-YAP block -5.
`COc1ccc(/C=C/c2nc3ccccc3c(=O)o2)cc1` gave MITF primary -5, FBW7 activator 0, GPR151 ag -10 and TEAD-YAP block 75*.
Cc1ccccc1C(=O)Nc1ccc(-c2ccc([N+](=O)[O-])cc2)cc1 was read as MITF primary -3, FBW7 activator 0, GPR151 ag 2 and TEAD-YAP block -24.
Screening O=C(O)Cc1c(-c2ccccc2)c2cc(Br)ccc2[nH]c1=O returned MITF primary -4, FBW7 activator 0, GPR151 ag 1 and TEAD-YAP block 1.
For Cc1ccccc1C1C(=O)N(C2CCCCC2)CC(=O)N1C1CCCCC1 (configuration not stated) the results were MITF primary 0, FBW7 activator 0, GPR151 ag -1 and TEAD-YAP block -12.
Screening Oc1ccc(C2CC(c3c(O)ccc4ccccc34)=NN2)cc1 (configuration not stated) returned MITF primary -1, FBW7 activator 0, GPR151 ag -10 and TEAD-YAP block 88*.
`CC(C)(C)C1CCc2c(sc3nc(CCC(=O)N4CCN(c5ccc(F)cc5)CC4)[nH]c(=O)c23)C1` (configuration not stated) gave MITF primary -4, FBW7 activator 1, GPR151 ag -1 and TEAD-YAP block 52*.
`O=C(NC1CCC(CC2CCC(NC(=O)c3ccncc3)CC2)CC1)c1ccncc1` (configuration not stated) gave MITF primary -9, FBW7 activator 0, GPR151 ag 0 and TEAD-YAP block 32*.
For CCOC(=O)c1ccc(-c2coc3cc(OC(C)C(=O)OCC)ccc3c2=O)o1 (configuration not stated) the results were MITF primary -4, FBW7 activator 0, GPR151 ag -1 and TEAD-YAP block 8.
For NC(=O)c1ccsc1NC(=O)CSc1nnc(C2CC2)n1-c1ccccc1 the results were MITF primary 6, FBW7 activator 0, GPR151 ag 0 and TEAD-YAP block 0.
`CNC(=O)c1ccccc1Nc1cc(Nc2ncccc2C)ncc1C(F)(F)F` gave MITF primary 36, FBW7 activator 0, GPR151 ag -2 and TEAD-YAP block 40*.
COc1cc(Nc2ccnc(Nc3ccc(-n4ccnc4)cc3)n2)cc(OC)c1OC was read as MITF primary 9, FBW7 activator 0, GPR151 ag 3 and TEAD-YAP block 51*.
For Cc1ccc(-c2c(Nc3cccc(F)c3)c(=O)c2=O)cc1 the results were MITF primary 9, FBW7 activator 0, GPR151 ag 0 and TEAD-YAP block 50*.
For COc1cc(S(=O)(=O)N2CCCc3ccccc32)ccc1Cl the results were MITF primary 5, FBW7 activator 1, GPR151 ag 0 and TEAD-YAP block 58*.
Screening O=C(OCC1CCCO1)c1ccc(NS(=O)(=O)c2ccc(Br)cc2)cc1 (configuration not stated) returned MITF primary 0, FBW7 activator 0, GPR151 ag 1 and TEAD-YAP block 1.
Screening COc1cc(/C=C2\SC(N3CCCC3)=NC2=O)ccc1O returned MITF primary -6, FBW7 activator 0, GPR151 ag -1 and TEAD-YAP block 2.
`CCOc1cc(C2Nc3ccccc3C(=O)N2NC(C)=O)ccc1O` (configuration not stated) gave MITF primary -4, FBW7 activator 0, GPR151 ag 3 and TEAD-YAP block 8.
Screening Cc1sc(NC(=O)CN(Cc2ccccc2)C(=O)c2ccco2)c(C(N)=O)c1C returned MITF primary 10, FBW7 activator 0, GPR151 ag 0 and TEAD-YAP block -4.
Screening CC(C)N1CCN(C(=O)c2ccccc2)CC1 returned MITF primary 45, FBW7 activator 0, GPR151 ag -1 and TEAD-YAP block 7.
Screening Cc1ccc(-c2ccc3cnc(Nc4ccc(-n5cnc(N6CCOCC6)n5)cc4)nc3c2)cn1 returned MITF primary -1, FBW7 activator 2.3*, GPR151 ag 0 and TEAD-YAP block 0.
Screening CCOC(=O)c1cc2cccc(NS(=O)(=O)c3ccc(C)cc3)c2[nH]1 returned MITF primary 5, FBW7 activator 0, GPR151 ag 0 and TEAD-YAP block 39*.
COc1ccc(Nc2nc(C)cc(NCc3cccc(C(F)(F)F)c3)n2)cc1 was read as MITF primary 6, FBW7 activator 0, GPR151 ag 0 and TEAD-YAP block 38*.
Screening CC(=O)c1c(C)[nH]c(C(=O)OCCCCN2C(=O)c3ccccc3C2=O)c1C returned MITF primary -6, FBW7 activator 0, GPR151 ag 0 and TEAD-YAP block 54*.
CCn1c(C2COc3ccc(OC)cc3C2)nc2cc(F)c(-c3ccnc4[nH]ccc34)cc21 (configuration not stated) was read as MITF primary 58*, FBW7 activator 0, GPR151 ag 1 and TEAD-YAP block -1.
COc1ccc(C(=O)c2ccc(OC)c(OC)c2)cc1OC was read as MITF primary 1, FBW7 activator 0, GPR151 ag -1 and TEAD-YAP block 5.
For CS(=O)(=O)c1ncc(Cl)c(C(=O)Nc2ccccc2[N+](=O)[O-])n1 the results were MITF primary 6, FBW7 activator 0, GPR151 ag 0 and TEAD-YAP block -8.
For O=[N+]([O-])c1ccc(N2CCN(Cc3cccc([N+](=O)[O-])c3)CC2)cc1 the results were MITF primary 16, FBW7 activator 0, GPR151 ag -1 and TEAD-YAP block 12.
